Screening data from PubChem.
Sampled rows, rich in hits. Any-hit rate of the full collection: about 14%.
AID923 = qHTS Assay for Allosteric/Competitive Inhibitors of Caspase-1: Spectroscopic Profiling in AFC Spectral Region; AID 923, 2007; Potency, µM (doses to about 57.5 µM), without a hit: top-dose fluorescence increase, hits mostly activators; hit rate 1.1% among 75,000; compound fluorescence, AFC spectral region (405/520 nm); note: potency is the fitted concentration of half-maximal effect; 0% is about no effect
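Titrations up to 57 uM read every 20 sec for 3 min (405/520 nm) with 50 nM caspase 1 and 5 uM Ac-WEHD-AFC, pH 7.5 HEPES buffer. Fluorescence-vs-time intercept gave baseline, scaled against on-plate AFC standard.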
HSD17B inh = qHTS Assay for Inhibitors of HSD17B4, hydroxysteroid (17-beta) dehydrogenase 4 | AID 893, 2007 | hit rate 7.6% among 75,000 | recombinant HSD17B10, NADH fluorescence kinetic | Potency, µM (doses to about 57.1 µM), inactives show top-dose activity change, negative = inhibition, most hits filed as inhibitors;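 note: the protocol describes HADH2 (HSD17B10) and not the HSD17B4 of the title; potency is the fitted concentration of half-maximal effect; % is set by controls: 0 for no effect and ±100 for the full control effect; nearly all actives have a fitted effect of over 70% in size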
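His-tagged E. coli-expressed HADH2 at 20 nM in 100 mM Tris-HCl pH 9.0 with 0.01 % Tween-20, preincubated 15 min with compound at room temperature. Reaction with 1 mM NAD+ and 90 uM beta-hydroxybutyryl coenzyme A; NADH fluorescence (360/450 nm) read kinetically over 4 min, last minus first point.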
A350 autofl = qHTS Assay for Spectroscopic Profiling in A350 Spectral Region; hit rate 11% among 59,000; AID 590, 2007; max dye-equivalent concentration, M; Compound autofluorescence, 340/450 nm, Alexa 350 dye-equivalents; active compounds read high; in the data active = max dye-equivalent concentration above about 10 nM; inconclusive = mostly about 1.1 nM to 9.6 nM
4-MU autofl = qHTS Assay for Spectroscopic Profiling in 4-MU Spectral Region. compound autofluorescence, 340/450 nm, 4-MU equivalents; active compounds read high. hit rate 11% among 59,000. max dye-equivalent concentration, M; in the data active = max dye-equivalent concentration above about 10 nM; inconclusive = mostly about 1.1 nM to 9.6 nM
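Compounds in 100 mM Tris, pH 8.0, sat 15 min at room temperature before fluorescence was read at 340 nm excitation/450 nm emission; a per-plate six-point 4-MU standard curve converted signals to dye-equivalent concentration at each compound concentration.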
CRE-bla Fsk = Cell signaling CRE-BLA (Fsk stim). CHO CRE-bla reporter (cAMP response element driving beta-lactamase), forskolin EC10, beta-lactamase ratio. Potency, µM (doses to about 38.2 µM), without a hit: at the top dose activity change, negative = inhibition, usual class: activators. hit rate 2.5% among 71,000. AID 662, 2007; active = well fitted activation curve with a large enough effect in the signal ratio, with a control signal flat, not every such curve was filed as active; inconclusive = small, poorly fitted or top-dose-only effect, or effect the other way, or a change in a side signal; the % refers to the signal ratio; note: potency is the fitted concentration of half-maximal effect; % of control where 0% means no effect
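Using CellSensor CRE-bla CHO cells in Opti-MEM with 0.5% dialyzed FBS, compounds were titrated with EC10 NKH 477 for 3 h at 37 °C. CCF4 ratio (460/530 nm) gave %Activity; AC50 derived.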
HADH2 inh = qHTS Assay for Inhibitors of HADH2 (Hydroxyacyl-Coenzyme A Dehydrogenase, Type II); recombinant HADH2, NADH fluorescence, beta-hydroxybutyryl-CoA; Potency, µM (series often up to 57.1 µM), without a hit: at the top dose activity change, negative = inhibition, hits mostly inhibitors; hit rate 3.4% among 73,000; note: potency is the fitted concentration of half-maximal effect; % is set by controls: 0 for no effect and ±100 for the full control effect; nearly all actives have a fitted effect of over 60% in size
Target sequence (Q99714 whole entry, looked up, one chain of several): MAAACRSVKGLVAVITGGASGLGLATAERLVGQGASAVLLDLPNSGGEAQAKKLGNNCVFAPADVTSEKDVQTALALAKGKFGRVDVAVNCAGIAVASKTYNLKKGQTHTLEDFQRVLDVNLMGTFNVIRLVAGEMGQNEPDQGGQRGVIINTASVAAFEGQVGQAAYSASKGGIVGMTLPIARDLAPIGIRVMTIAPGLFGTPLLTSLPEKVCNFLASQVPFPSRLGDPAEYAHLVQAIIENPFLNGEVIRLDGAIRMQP
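His-tagged recombinant enzyme from E. coli, 20 nM, preincubated 15 min RT with compound; reaction started with 1 mM NAD+ and 90 uM beta-hydroxybutyryl-CoA in 100 mM Tris-HCl pH 9.0. NADH fluorescence (ex 360/em 450) read over 4 min; last-minus-first difference.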
Numbers without * were called inactive; i = inactive; ? = inconclusive; nt = not tested or not shown; [ ] = dose if it differs, or a comment. Unless noted, calls come from the whole dose curve; as a rule, active = well fitted curve in the direction sought with a large enough effect; inconclusive = small, poorly fitted or top-dose-only effect, or another doubt; inactive = no such curve, though single readings can be large; an effect the other way counts as inactive or inconclusive.

SMILES | AID923 | HSD17B inh | A350 autofl | 4-MU autofl | CRE-bla Fsk | HADH2 inh
CCOc1ccc(-c2nc(C#N)c(NC3CC3)o2)cc1 | 1% | 32µM* | nt | nt | nt | 32µM*
CCCCC(CCC(=O)Nc1ccccc1C(=O)OCC)C(=O)O (stereo not drawn) | 1% | 25µM* | i | i | 0% | 19%
CS(=O)(=O)N1CCC(C(=O)N2CCc3ccccc3C2)CC1 | -1% | -21% | ? | ? | -3% | 3%
CC1(C)OC(C(O)(c2cc(C(F)(F)F)cc(C(F)(F)F)c2)c2cc(C(F)(F)F)cc(C(F)(F)F)c2)C(C(O)(c2cc(C(F)(F)F)cc(C(F)(F)F)c2)c2cc(C(F)(F)F)cc(C(F)(F)F)c2)O1 (stereo not drawn) | 0%[11.5 µM] | 3%[11.4 µM] | nt | nt | nt | -2%[11.4 µM]
O=C(c1cccc(F)c1)N1CCC2(CC1)CN(c1cccc(-c3ccccc3)c1)C2 | 3% | ? | i | i | 1% | -22%
CS(=O)(=O)N(CC(=O)O)Cc1ccccc1 | -1%[11.5 µM] | 3%[11.4 µM] | i | i | 5%[7.6 µM] | 0%[11.4 µM]
COc1ccc2c(C)cc(=O)oc2c1C | 0% | 25µM* | nt | nt | ? | 25µM*
Fc1ccc(-c2nnc3sc(C4COc5ccccc5O4)nn23)cc1 (stereo not drawn) | -1% | -6% | i | i | 9% | 9%
CCN1C(=O)c2ccccc2S(=O)(=O)c2ccc(C(=O)NCc3cccnc3)cc21 | 5% | 2% | nt | nt | 4% | 0%
CCOC(=O)c1ccc2c(c1)nc(SC/C(O)=C(\C#N)c1nc3ccccc3[nH]1)n2CC | 5% | ? | 1.6e-08M* | ? | 14% | -19%
O=C(c1ccc(=O)oc1)N1CCOCC1 | nt | nt | 1.9e-07M* | 1.8e-07M* | nt | nt
COc1ccc(C(=O)NCC2OCCc3ccccc32)c(O)c1 (stereo not drawn) | 0% | 20µM* | i | i | ? | ?
c1ccc2c(N3CCNCC3)nc(-c3ccoc3)nc2c1 | 3% | 2% | i | i | 14% | 2%
CCCCn1c(N2CCC(Cc3ccccc3)CC2)nc2c1c(=O)[nH]c(=O)n2C | -1% | -7% | ? | i | ? | 7%
O=C(O)CCNc1cc2ccccc2cc1C(=O)O | 6% | ? | nt | nt | -3% | -10%
NC(=O)c1nc(N2CCOCC2)nc(N2CCOCC2)n1 | -1% | -3% | ? | 1e-08M* | 0% | -1%
CC(C)=C1C(=O)C(c2ccccc2)=C2CN3C(=O)N(CCc4ccccc4)C(=O)[C@]3(C)[C@H]21 | 1% | 3% | nt | nt | -15% | 7%
O=C(NCc1ccccn1)c1ccc(=O)oc1 | nt | nt | 5.7e-08M* | 5.1e-08M* | nt | nt
CCOC(=O)C1CCN(C(=O)c2cnn3c(C)cc(C)nc23)CC1 | 0% | 25µM* | ? | ? | ? | ?
CCC(=O)c1cc2c(cc1NC(=O)c1ccc(C)cc1)OCCO2 | -2% | -2% | 1.7e-07M* | 1.5e-07M* | 4% | -10%
CCN1CCN(CC(=O)Nc2c(C(=O)OC)[nH]c3cccc(Cl)c23)CC1 | 0% | -1% | i | i | ? | 0%
CCCCCn1c(N2CCOCC2)nc2c1c(=O)n(CC(N)=O)c(=O)n2C | 1% | 4% | i | i | 26% | 10%
COc1ccc(C(c2sc3nc(C)nn3c2O)N2CCC(O)CC2)cc1OC (stereo not drawn) | -4% | -12% | nt | nt | 3.2µM* | -24%
COc1cccc2cc(C(=O)Nc3cccc(C)n3)c(=O)oc12 | 0% | 1% | ? | ? | -1% | 16%
COc1ccc(-c2nc(CSCC(=O)NCC3CCCO3)c(C)o2)cc1OC (stereo not drawn) | 0% | ? | i | i | 10% | ?
SMILES | AID923 | HSD17B inh | A350 autofl | 4-MU autofl | CRE-bla Fsk | HADH2 inh
Cc1nc2ccc(N)cc2c(=O)n1Cc1ccc(Cl)cc1 | 1% | 25µM* | 1.2e-06M* | 7.4e-07M* | ? | 32µM*
O=C(c1ccc(-c2ccccc2)cc1)N1CCC(C(=O)N2CCCC2)CC1 | -1% | 17% | 3e-08M* | 2.5e-08M* | -11% | 10%
COc1cccc2cc(-c3csc(CCn4nc(C)cc4C)n3)c(=O)oc12 | 2% | ? | 3.8e-08M* | 3.1e-08M* | ? | -2%
CCOC(=O)N1CCN(c2c(-c3ccc(C)cc3)c(=O)c2=O)CC1 | 0% | -9% | i | i | 12% | 4%
CCc1nc(NCc2ccccn2)c2oc3ccccc3c2n1 | -3% | -12% | ? | i | ? | 7%
CCOC(=O)CNC(=O)c1cn(CC)c(=O)c2cc(OC)c(OC)cc12 | 0% | -3% | ? | ? | 5µM* | -3%
CCCCc1nc(NCC2CCCO2)c(C#N)c2c1COC(C)(C)C2 (stereo not drawn) | nt | nt | 7.7e-08M* | 6.8e-08M* | nt | nt
CC(=O)OC[C@@H]1O[C@@H](O/N=C2/C[C@@H](O)[C@@H](O)[C@@H]3[C@@H]4C(=O)N(Cc5ccccc5)C(=O)[C@H]4CC[C@H]23)[C@H](OC(C)=O)[C@H](OC(C)=O)[C@@H]1OC(C)=O | 0%[11.5 µM] | -2%[11.4 µM] | nt | nt | nt | 7%[11.4 µM]
COc1cc2c(cc1OC)C(C)N(C(=O)CCN1C(=O)C3C4C=CC(C4)C3C1=O)CC2 (stereo not drawn) | -1% | -4% | i | i | ? | -1%
CC(C)c1ccc2oc(-c3ccc(NC(=O)c4ncn[nH]4)cc3)nc2c1 | 0% | 20µM* | 4.1e-08M* | 4.4e-08M* | ? | 25µM*
COc1ccc(O[C@H]2C=C[C@@H](c3ccccc3)O[C@H]2COC(=O)CC/C(C)=N\OC[C@@H](C)[C@H](OCc2ccccc2)C(C)C)cc1 | 0%[11.5 µM] | -5%[11.4 µM] | nt | nt | nt | -1%[11.4 µM]
CCN(CC)CCn1c2ccccc2c2cnc(N=CN(C)C)c(C#N)c21 | 1% | ? | 1.1e-07M* | 8.9e-08M* | ? | -15%
O=C(NCc1ccco1)c1cc(-c2ccc3c(c2)OCO3)on1 | 0% | 25µM* | ? | ? | 7% | 111%
CC(NC(=O)c1cc(-c2ccc(O)cc2)on1)c1ccccc1 (stereo not drawn) | -1% | 0% | nt | nt | ? | -19%
CCOC(=O)N1CCN(CC(=O)Nc2c(C(=O)OC)[nH]c3ccc(Cl)cc23)CC1 | -1% | 25µM* | ? | 1e-08M* | 14% | ?
COc1ccc2c(c1)-c1nc(NC(=O)c3cccs3)sc1CC2 | 1% | -25% | nt | nt | nt | 16µM*
N[C@@H](C(=O)O)[C@@H]1C[C@H]1C(=O)O | nt | nt | i | i | 1% | -7%
